Values joined by “and” are separate entries in the source; they are usually repeats but may differ in a detail not shown here. Equal entries are not always repeated. Results filed as inconclusive are left out. Unmarked numbers belong to inactive results. Active and inactive are the calls of the source. Calls come from the whole dose curve; as a rule, active = well fitted activation curve with a large enough effect in the repeat runs; inconclusive = weak or mixed curves; inactive = flat fitted curve, though single readings scatter.
experiment: A CellTox Green Cytotoxicity Assay to monitor cytotoxicity in HEK293 cells - 32 hour (AID 1224881); settings: CellTox Green fluorescence; series mostly up to 76.8 µM; cytotoxicity increase: at the top concentration; note: nearly all actives have a fitted effect of over 40% in size
In short: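 Cells (HEK293, 600/well) and dye reagent are dispensed together. After 5 h at 37 C, 23 nL compound is pinned in. Plates stay at 37 C for 40 h with fluorescence read at 0h, 8h, 16h, 24h, 32h and 40h.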
% is set by controls: 0 for no effect and ±100 for the full control effect; potency is the fitted concentration of half-maximal effect.

| SMILES | cytotoxicity increase | Potency |
| --- | --- | --- |
| C=CC(C)(CCC=C(C)C)OC(=O)c1ccccc1N (centres undefined) | -2.3% |  |
| O=C(N/N=C/c1ccc([N+](=O)[O-])o1)c1cc([N+](=O)[O-])cc([N+](=O)[O-])c1O | -23.5% [at 35.3 µM] |  |
| CC(O)CN1CCN(CC(=O)[O-])CCN(CC(=O)[O-])CCN(CC(=O)[O-])CC1.[Gd+3] (centres undefined) | -5.52% [at 35.3 µM] |  |
| CCc1cnc(C2=NC(C)(C(C)C)C(=O)N2)c(C(=O)O)c1 (centres undefined) |  | inactive |
| CCOP(=O)(SC(C)CC)N1CCSC1=O (centres undefined) | -16% |  |
| CCCCCCCCn1sccc1=O |  | 55.1 µM (active) and 25.7 µM (active) |
| C1CS1 | -4.23% |  |
| CN(C)c1ccc(N=O)cc1 |  | 11 µM (active) and 19.5 µM (active) |
| CC(C)(C)NCC(O)c1cc(Cl)c(N)c(C(F)(F)F)c1 (centres undefined) | 5.3% [at 35.3 µM] |  |
| Cc1ncc(C[n+]2csc(CCO)c2C)c(N)n1 | -5.87% |  |
| CCC1CCC(=O)O1 (centres undefined) | 0.447% |  |
| CC1(C)CC(=O)CC(C)(C)N1[O] | -1.28% |  |
| O=C(O)C(Cl)(Cl)Br | 21.1% |  |
| CC1(C)[C@H](C(=O)O[C@H](C#N)c2cccc(Oc3ccccc3)c2)[C@@H]1C=C(Br)Br |  | inactive |
| Nc1ccccc1C(=O)OCCc1ccccc1 |  | 21.9 µM (active) |
| CN1CC[C@]23c4c5ccc(O)c4O[C@H]2[C@@H](O)CC[C@H]3[C@H]1C5 | -8.47% |  |
| C[C@H]1O[C@H](OC2[C@@H](O)[C@@H](O)C(O)[C@H](O)[C@H]2O)[C@@H](N)C[C@@H]1N=C(N)C(=O)O (some centres undefined) | 0.0025% |  |
| CC(C)c1ccc(OP(=O)(Oc2ccc(C(C)C)cc2)Oc2ccc(C(C)C)cc2)cc1 |  | inactive |
| CCOP(=O)(O)C(N)=O | 5.23% |  |
| SCc1ccccc1 | 1.64% |  |

| SMILES | cytotoxicity increase | Potency |
| --- | --- | --- |
| N#CC1(N=NC2(C#N)CCCCC2)CCCCC1 | 0.256% |  |
| CC(C)(C)OOC(C)(C)CCC(C)(C)OOC(C)(C)C | -9.36% |  |
| CC(C)(C#N)C(C)(C)C#N | -20.6% |  |
| CCCCNC(=O)OCC#CI |  | 54.9 µM (active) |
| Cc1cnc(C2=NC(C)(C(C)C)C(=O)N2)c(C(=O)O)c1 (centres undefined) | -3.92% |  |
| O=C(N[C@H]1CN2CCC1CC2)c1ccc2c(c1)OCCO2 | -21.5% |  |
| O=C1NC(=O)C(=O)C(=O)N1 | -8.55% |  |
| Cc1ccc(N)c(C)c1 |  | inactive |
| CCOP(=S)(S)OCC | 3.02% |  |
| CCC[N+](CCC)(CCC)CCC | -2.51% |  |
| C=CCOCC1CO1 (centres undefined) | -7.53% |  |
| CN1C[C@H](C(=O)N[C@]2(C)O[C@@]3(O)[C@@H]4CCCN4C(=O)[C@H](Cc4ccccc4)N3C2=O)C=C2c3cccc4[nH]cc(c34)C[C@H]21 | 19.3% [at 35.3 µM] |  |
| COC(=O)C1(O)c2ccccc2-c2ccccc21 | -19.1% |  |
| CNC(=O)Oc1cccc(N=CN(C)C)c1 | -3.11% |  |
| Cc1cccc(C)c1NC1=NCCCS1 | -14.7% [at 35.3 µM] |  |
| CC(CC(C(N)=O)(c1ccccc1)c1ccccc1)N(C)C (centres undefined) | -3.6% [at 35.3 µM] |  |
| COC1=CC(=O)O[C@@H](/C=C/c2ccc3c(c2)OCO3)C1 | -11.7% |  |
| CCOC(=O)C1OC1(C)c1ccccc1 (centres undefined) | -2.95% |  |
| c1ccc2c(c1)-c1cccc3cccc-2c13 | 3.88% |  |

Reference: PubChem BioAssay (Tox21)
